Measurements published in PubChem BioAssay (NCATS).
Inconclusive results are not listed. The source made the active and inactive calls. The call rests on the fitted dose curve; in most records, active means well fitted curve in the direction sought with a large enough effect; inconclusive means small, poorly fitted or top-dose-only effect, or another doubt; inactive means no such curve, though single readings can be large; an effect the other way counts as inactive or inconclusive.

How the values were obtained:
MCC-13 = assay: qHTS assay to identify novel small-molecules to repurpose for Merkel cell carcinoma treatment (AID 1296009); details: MCC and control cell lines, CellTiter-Glo viability, 72 h; series mostly up to 46 µM; further: nearly all actives have a fitted effect of over 60% in size
In short: (§1)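 qHTS format: cells treated with library compounds in DMSO across 8 (NPC) or 11 (MIPE) concentrations. Readout after 72 hr at 37 degree celsius was CellTiter-Glo luminescence.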

MCC-26 = assay: as above; details: MCC and control cell lines, CellTiter-Glo viability, 72 h; series mostly up to 46 µM
In short: as §1

MKL-2 = assay: as above; details: MCC and control cell lines, CellTiter-Glo viability, 72 h; series mostly up to 46 µM
In short: as §1

NIH3T3 = assay: as above; details: MCC and control cell lines, CellTiter-Glo viability, 72 h; at 44.8 µM (top of the series) unless noted
In short: as §1

UISO = assay: as above; details: MCC and control cell lines, CellTiter-Glo viability, 72 h; series mostly up to 46 µM
In short: as §1

WaGa = assay: as above; details: MCC and control cell lines, CellTiter-Glo viability, 72 h; series mostly up to 46 µM
In short: as §1

C33A = assay: Primary qHTS to identify gynecologic anti-cancer compounds using libraries of approved drugs and bioactive compounds (AID 1345084); details: Gynecologic cancer cell panel viability, ATPlite luminescence, 48 h; series mostly up to 57.5 µM; further: nearly all actives have a fitted effect of over 55% in size
In short: (§2)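 Cells, 1,000 per well, plated 16 h, then exposed 48 h at 37 C to compounds. Viability by ATPlite luminescence after 15 min at room temperature.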

CAOV3 = assay: as above; details: Gynecologic cancer cell panel viability, ATPlite luminescence, 48 h; series mostly up to 57.5 µM
In short: as §2

CASKI = assay: as above; details: Gynecologic cancer cell panel viability, ATPlite luminescence, 48 h; series mostly up to 57.5 µM
In short: as §2

Es-2 = assay: as above; details: Gynecologic cancer cell panel viability, ATPlite luminescence, 48 h; series mostly up to 57.5 µM
In short: as §2

HeLa = assay: as above; details: Gynecologic cancer cell panel viability, ATPlite luminescence, 48 h; series mostly up to 57.5 µM
In short: as §2

Hek293T = assay: as above; details: Gynecologic cancer cell panel viability, ATPlite luminescence, 48 h, control line for the selectivity index; series mostly up to 57.5 µM
In short: as §2

JEG-3 = assay: as above; details: Gynecologic cancer cell panel viability, ATPlite luminescence, 48 h; series mostly up to 57.5 µM
In short: as §2

OV90 = assay: as above; details: Gynecologic cancer cell panel viability, ATPlite luminescence, 48 h; series mostly up to 57.5 µM
In short: as §2

PA-1 = assay: as above; details: Gynecologic cancer cell panel viability, ATPlite luminescence, 48 h; series mostly up to 57.5 µM
In short: as §2

SKOV3 = assay: as above; details: Gynecologic cancer cell panel viability, ATPlite luminescence, 48 h; series mostly up to 57.5 µM
In short: as §2

Tov-21-G = assay: as above; details: Gynecologic cancer cell panel viability, ATPlite luminescence, 48 h; series mostly up to 57.5 µM
In short: as §2

Tov112D = assay: as above; details: Gynecologic cancer cell panel viability, ATPlite luminescence, 48 h; series mostly up to 57.5 µM
In short: as §2

[1] = Drug repurposing screens with cells derived from glioblastoma tumor samples (AID 1345199); details: GBM patient neurospheres viability, ATP luminescence, 48 h; further: nearly all actives have a fitted effect of over 40% in size
In short: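 Four patient lines of CD133+ GBM neurospheres were screened at several concentrations; hits were retested in those lines plus three slower-growing GBM lines, using 48-hour treatment and ATP-based viability.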

MKL-1 = assay: qHTS assay to identify novel small-molecules to repurpose for Merkel cell carcinoma treatment (AID 1296009); details: MCC and control cell lines, CellTiter-Glo viability, 72 h; series mostly up to 46 µM; further: nearly all actives have a fitted effect of over 60% in size
In short: as §1

[2] = at 45.9 µM (top of the series), tumour line B
[3] = at 45.9 µM (top of the series), tumour line D
[4] = at 46 µM (top of the series), tumour line A
[5] = at 46.1 µM (top of the series), tumour line C
On the % scale 0 is the no-effect control and ±100 the full control effect.

C[C@]12C=CC(=O)C=C1CC[C@H]1[C@@H]3C[C@@H](O)[C@](O)(C(=O)CO)[C@@]3(C)C[C@H](O)[C@@]12F
inactive: Potency (MCC-13) | Potency (MCC-26) | Potency (MKL-2) | outcome (NIH3T3) | Potency (UISO) | Potency (WaGa) | Potency (C33A) | Potency (CAOV3) | Potency (CASKI) | Potency (Es-2) | Potency (HeLa) | Potency (Hek293T) | Potency (JEG-3) | Potency (OV90) | Potency (PA-1) | Potency (SKOV3) | Potency (Tov-21-G) | Potency (Tov112D) | activity, negative = cell killing [1, 2] -11.4% | activity, negative = cell killing [1, 3] -6.95% | activity, negative = cell killing [1, 4] -27.1% | activity, negative = cell killing [1, 5] 7.27%

NC(=O)c1cn(Cc2c(F)cccc2F)nn1
inactive: Potency (MCC-13) | Potency (MCC-26) | Potency (MKL-2) | Potency (UISO) | Potency (WaGa) | Potency (C33A) | Potency (CAOV3) | Potency (CASKI) | Potency (Es-2) | Potency (HeLa) | Potency (Hek293T) | Potency (JEG-3) | Potency (OV90) | Potency (PA-1) | Potency (SKOV3) | Potency (Tov-21-G) | Potency (Tov112D) | activity, negative = cell killing [1, 2] -2.3% | activity, negative = cell killing [1, 3] -3.04% | activity, negative = cell killing [1, 4] -26.2% | activity, negative = cell killing [1, 5] -19.6%

Fc1ccc(C(c2ccc(F)cc2)N2CCN(C/C=C/c3ccccc3)CC2)cc1
inactive: Potency (MCC-13) | Potency (MCC-26) | Potency (MKL-1) | Potency (UISO) | Potency (Es-2) | Potency (HeLa) | Potency (Hek293T) | Potency (JEG-3) | Potency (PA-1) | Potency (SKOV3) | Potency (Tov-21-G) | Potency (Tov112D)

CC1=NS(=O)(=O)c2cc(Cl)ccc2N1
inactive: Potency (MCC-13) | Potency (MCC-26) | Potency (MKL-2) | outcome (NIH3T3) | Potency (UISO) | Potency (WaGa) | Potency (C33A) | Potency (CAOV3) | Potency (CASKI) | Potency (Es-2) | Potency (HeLa) | Potency (Hek293T) | Potency (JEG-3) | Potency (PA-1) | Potency (Tov-21-G) | Potency (Tov112D) | activity, negative = cell killing [1, 2] -1.9% | activity, negative = cell killing [1, 3] 2.33% | activity, negative = cell killing [1, 4] -21.7% | activity, negative = cell killing [1, 5] 8.3%

CCNC(=O)N1CCN(CCCC(c2ccc(F)cc2)c2ccc(F)cc2)CC1
inactive: Potency (MCC-13) | Potency (MCC-26) | Potency (MKL-1) | Potency (C33A) | Potency (CAOV3) | Potency (CASKI) | Potency (Es-2) | Potency (HeLa) | Potency (JEG-3) | Potency (PA-1) | Potency (Tov-21-G) | Potency (Tov112D)

CC(=O)Nc1nnc(S(N)(=O)=O)s1
inactive: Potency (MCC-13) | Potency (MCC-26) | Potency (MKL-2) | outcome (NIH3T3) | Potency (UISO) | Potency (WaGa) | Potency (C33A) | Potency (CAOV3) | Potency (CASKI) | Potency (Es-2) | Potency (HeLa) | Potency (Hek293T) | Potency (JEG-3) | Potency (OV90) | Potency (PA-1) | Potency (Tov-21-G) | Potency (Tov112D) | activity, negative = cell killing [1, 2] -5.69% | activity, negative = cell killing [1, 3] 0.278% | activity, negative = cell killing [1, 4] 1.18% | activity, negative = cell killing [1, 5] -27.5%
